Rab9 promoter act: Rab9 promoter activation | AID 485297 | Potency, µM (series often up to 9.22 µM), without a hit: top-dose activation, negative = inhibition, most hits filed as activators | actives 2.8% (n = 320,000) | Huh7 Rab9 promoter-luciferase reporter, luminescence, 24 h; also: % of control where 0% means no effect; nearly all actives have a fitted effect of over 60% in size
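Luminescence read-out: Huh7 cells stably expressing Rab9-luciferase, treated 24 h with compound at 37 °C, then lysed with luciferase reagent for 10 min at ambient before reading.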
NPC1 prom act: activators of NPC1 promoter. Huh7 NPC1 promoter luciferase reporter, 24 h. Potency, µM (highest dose often 9.22 µM), inactives show top-dose activation, hits mostly activators. actives 2.4% (n = 320,000); also: % of control where 0% means no effect; nearly all actives have a fitted effect of over 60% in size
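Stably transfected Huh7 (NPC1 promoter→luciferase), 1500 cells/well in Opti-MEM + 10% FBS, 2 h settle, then compound 24 h at 37 °C. Luminescence after 10 min with Amplite reagent.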
FLuc counter: inhibits or activates purified firefly luciferase, miR-21 counter-screen | P08659 | purified FLuc, Km substrates, luminescence inhibition | Potency, µM (series often up to 57.5 µM), for the others: at the highest dose activity change, negative = inhibition, usual class: inhibitors | actives 6.9% (n = 360,000);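 also: plate controls were vehicle for no effect and reference inhibitor for full effect; nearly all actives have a fitted effect of over 55% in size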
Target sequence (P08659 whole entry, looked up): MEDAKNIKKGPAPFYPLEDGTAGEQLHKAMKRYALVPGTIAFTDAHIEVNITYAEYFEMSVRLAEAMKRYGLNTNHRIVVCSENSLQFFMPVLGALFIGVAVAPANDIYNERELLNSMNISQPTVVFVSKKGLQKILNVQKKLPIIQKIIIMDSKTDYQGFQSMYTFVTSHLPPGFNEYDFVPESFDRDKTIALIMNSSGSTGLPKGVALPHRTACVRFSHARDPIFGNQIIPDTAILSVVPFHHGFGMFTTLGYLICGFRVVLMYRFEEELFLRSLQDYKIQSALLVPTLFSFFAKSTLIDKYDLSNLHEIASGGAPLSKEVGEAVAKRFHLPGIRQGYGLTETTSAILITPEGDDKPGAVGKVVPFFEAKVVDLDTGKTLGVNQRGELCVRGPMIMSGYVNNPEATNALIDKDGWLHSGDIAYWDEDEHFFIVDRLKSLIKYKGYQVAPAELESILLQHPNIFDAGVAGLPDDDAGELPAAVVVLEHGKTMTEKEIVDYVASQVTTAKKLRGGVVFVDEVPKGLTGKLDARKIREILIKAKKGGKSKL
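Biochemical qHTS of compounds, final roughly 60 µM downward over six points, against 10 nM purified firefly luciferase using Km concentrations of substrates (10 uM D-luciferin, 10 uM ATP) in Tris acetate pH 7.5 buffer; luminescence output.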
ELG1 DNA repair: inhibitors of ELG1-dependent DNA repair in HEK293T cells; HEK293T ELG1-luciferase reporter, luminescence, 16 h; DNA damage induced by 5-fluorouridine; Potency, µM (series often up to 46.1 µM), for the others: at the top dose activity change, negative = inhibition, usual class: inhibitors; actives 2.3% (n = 330,000); also: % is scaled to controls: 0 for no effect and ±100 for the full control effect; nearly all actives have a fitted effect of over 55% in size
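Overnight (16 hr) co-exposure of 2,000 cells/well to 5-fluorouridine and compound at 37 °C preceded detection. Luciferase was quantified via ONE-Glo luminescence; loss of signal denotes inhibition.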
SMN2 splice enh: SMN2 splice variant enhancement; actives 2.8% (n = 210,000); Potency, µM (highest dose often 46.1 µM), inactives show top-dose activity change, positive = activation, hits mostly activators; HEK293 SMN2-luciferase splicing reporter, luminescence, 30-36 h; also: % of control where 0% means no effect; nearly all actives have a fitted effect of over 55% in size
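qHTS luciferase splicing reporter: luminescence rises when SMN2 exon 7 is included in transfected HEK293 cells. Compound exposure lasted 30-36 h at 37C, with 4.5 mM final sodium butyrate as control, followed by a ONE-Glo read.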
ELG1 genotoxic: genotoxicity induction in ELG1-luciferase HEK293T cells. HEK293T ELG1-luciferase reporter, luminescence, 16 h. Potency, µM (series often up to 46 µM), without a hit: at the highest dose activity change, positive = activation, hits mostly activators. actives 1.3% (n = 330,000). AID 504466; also: % of control where 0% means no effect; nearly all actives have a fitted effect of over 60% in size
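Genotoxicity was scored as increased ELG1-luciferase reporter signal, measured by ONE-Glo luminescence (30 min, room temperature). Compound or vehicle exposure of the HEK293T reporter cells lasted 16 hr at 37°C.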
* marks the source's active call; other numbers are inactive results; [ ] = dose if it differs, or a comment. An excerpt weighted towards active compounds, which were near 9.2% of everything screened. Calls follow the shape of the dose curve; as a rule, active = well fitted curve in the direction sought with a large enough effect; inconclusive = small, poorly fitted or top-dose-only effect, or another doubt; inactive = no such curve, though single readings can be large; an effect the other way counts as inactive or inconclusive. Potency is read from the fitted curve at half-maximal effect.

`CC1CCCN(C(=O)c2cc3ccc4cccnc4c3[nH]2)C1` (stereo unspecified) gave FLuc counter 0.43µM*.
CCNC(=S)NNC(=O)c1cc(-c2cccc(C)c2)nc2ccccc12 was read as Rab9 promoter act inconclusive, NPC1 prom act inconclusive, FLuc counter 0.34µM*, ELG1 DNA repair inconclusive, SMN2 splice enh inconclusive and ELG1 genotoxic 2%.
Screening Cc1cc(C)cc(NC(=O)C2CCCN(c3nc(C)cc(C)n3)C2)c1 (stereo unspecified) returned Rab9 promoter act -5%, NPC1 prom act -2%, FLuc counter 7%, ELG1 DNA repair 3%, SMN2 splice enh -8% and ELG1 genotoxic -2%.
`CCc1cccc(NC(=O)c2cc(S(=O)(=O)N3CCCCCC3)cn2C)c1` gave FLuc counter 2%.
`CCCn1c(N)c(N(CCOC)C(=O)c2ccccc2)c(=O)[nH]c1=O` gave Rab9 promoter act 3%, NPC1 prom act -1%, FLuc counter -4%, ELG1 DNA repair 8% and ELG1 genotoxic -18%.
`O=[N+]([O-])c1ccc(SCCO)nc1SCCO` gave Rab9 promoter act 0%, NPC1 prom act 6%, FLuc counter 1%, ELG1 DNA repair 0% and ELG1 genotoxic -1%.
`COc1ccc(NC(=O)NCCN2C(=O)C3C4C=CC(C4)C3C2=O)cc1` (stereo unspecified) gave Rab9 promoter act inconclusive, NPC1 prom act inconclusive, FLuc counter inconclusive, ELG1 DNA repair inconclusive, SMN2 splice enh 11µM* and ELG1 genotoxic inconclusive.
Screening C=CC[C@H](CC(=O)N(CCO)Cc1ccccc1)C(=O)NC[C@H](OC(=O)[C@@H](CC=C)Cc1ccc(F)cc1)c1ccccc1 returned ELG1 DNA repair 15µM* and ELG1 genotoxic -14%.
`CC1(C)OCC(CSC2=C(SCC3COC(C)(C)O3)C(=O)c3ncccc3C2=O)O1` (stereo unspecified) gave SMN2 splice enh -32%.
Screening CCCc1ccc(C(=O)NC(=O)c2ccccc2O)cc1 returned Rab9 promoter act inconclusive, NPC1 prom act inconclusive, FLuc counter 0.6µM*, ELG1 DNA repair inconclusive and ELG1 genotoxic 6%.
Screening Cc1ccc(C)c(N2CCN(C(=O)NCc3noc4ccccc34)CC2)c1 returned FLuc counter -11%.
Screening COc1ccc(-c2noc(-c3ccc(NCC4CCCO4)c([N+](=O)[O-])c3)n2)cc1 (stereo unspecified) returned FLuc counter -10%.
Screening N/C(=N\OC(=O)Cc1ccccc1[N+](=O)[O-])c1ccccn1 returned Rab9 promoter act -10%[1.84 µM], NPC1 prom act 7%, FLuc counter inconclusive, ELG1 DNA repair inconclusive, SMN2 splice enh -16% and ELG1 genotoxic inconclusive.
`O=C(/C=C/c1ccco1)Oc1ccc(C(=S)N2CCOCC2)cc1` gave Rab9 promoter act -2%, NPC1 prom act 0%, FLuc counter inconclusive, ELG1 DNA repair -4%, SMN2 splice enh -55% and ELG1 genotoxic 17%.
`Cc1cc(=O)oc2cc(NC(=O)c3cc(F)ccc3F)ccc12` gave Rab9 promoter act 2.5µM*, NPC1 prom act inconclusive, FLuc counter 3%, ELG1 DNA repair inconclusive and ELG1 genotoxic inconclusive.
For Cc1ccc(OCCOc2ccc(Br)cc2)c([N+](=O)[O-])n1 the results were Rab9 promoter act inconclusive, NPC1 prom act inconclusive, FLuc counter 9.5µM*, ELG1 DNA repair inconclusive, SMN2 splice enh 11µM* and ELG1 genotoxic inconclusive.

High-throughput results (PubChem)
